The source of these data is PubChem BioAssay.

Where “and” joins values, the source holds several entries; their conditions need not be identical. Equal entries are not always repeated. Unmarked numbers belong to inactive results. Calls of active or inactive are those of the source. Rule as the data show it, unless noted: active = inhibition above about 25%; inactive = the rest.

In the first assay the target is Nuclear receptor coactivator 1 (Homo sapiens) (UniProt Q15788). The assay can be described thus: NCOA1 GAL4-fusion reporter inhibition – cell-based, luminescence, quadruplicate, confirmation (AID 588820;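 active = mean inhibition above 46.68%, the untreated control wells mean plus 3 SD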;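 also: 0% = DMSO wells and 100% = gossypol 36 µM treated wells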). To be noted: HEK293 GAL4-SRC1 luciferase reporter, at 3.6 µM, active compounds read high. (A reporter such as luciferase makes a cellular process visible.)
Chain of Nuclear receptor coactivator 1 (Homo sapiens) (Q15788 whole entry, looked up, the tested form may be a part): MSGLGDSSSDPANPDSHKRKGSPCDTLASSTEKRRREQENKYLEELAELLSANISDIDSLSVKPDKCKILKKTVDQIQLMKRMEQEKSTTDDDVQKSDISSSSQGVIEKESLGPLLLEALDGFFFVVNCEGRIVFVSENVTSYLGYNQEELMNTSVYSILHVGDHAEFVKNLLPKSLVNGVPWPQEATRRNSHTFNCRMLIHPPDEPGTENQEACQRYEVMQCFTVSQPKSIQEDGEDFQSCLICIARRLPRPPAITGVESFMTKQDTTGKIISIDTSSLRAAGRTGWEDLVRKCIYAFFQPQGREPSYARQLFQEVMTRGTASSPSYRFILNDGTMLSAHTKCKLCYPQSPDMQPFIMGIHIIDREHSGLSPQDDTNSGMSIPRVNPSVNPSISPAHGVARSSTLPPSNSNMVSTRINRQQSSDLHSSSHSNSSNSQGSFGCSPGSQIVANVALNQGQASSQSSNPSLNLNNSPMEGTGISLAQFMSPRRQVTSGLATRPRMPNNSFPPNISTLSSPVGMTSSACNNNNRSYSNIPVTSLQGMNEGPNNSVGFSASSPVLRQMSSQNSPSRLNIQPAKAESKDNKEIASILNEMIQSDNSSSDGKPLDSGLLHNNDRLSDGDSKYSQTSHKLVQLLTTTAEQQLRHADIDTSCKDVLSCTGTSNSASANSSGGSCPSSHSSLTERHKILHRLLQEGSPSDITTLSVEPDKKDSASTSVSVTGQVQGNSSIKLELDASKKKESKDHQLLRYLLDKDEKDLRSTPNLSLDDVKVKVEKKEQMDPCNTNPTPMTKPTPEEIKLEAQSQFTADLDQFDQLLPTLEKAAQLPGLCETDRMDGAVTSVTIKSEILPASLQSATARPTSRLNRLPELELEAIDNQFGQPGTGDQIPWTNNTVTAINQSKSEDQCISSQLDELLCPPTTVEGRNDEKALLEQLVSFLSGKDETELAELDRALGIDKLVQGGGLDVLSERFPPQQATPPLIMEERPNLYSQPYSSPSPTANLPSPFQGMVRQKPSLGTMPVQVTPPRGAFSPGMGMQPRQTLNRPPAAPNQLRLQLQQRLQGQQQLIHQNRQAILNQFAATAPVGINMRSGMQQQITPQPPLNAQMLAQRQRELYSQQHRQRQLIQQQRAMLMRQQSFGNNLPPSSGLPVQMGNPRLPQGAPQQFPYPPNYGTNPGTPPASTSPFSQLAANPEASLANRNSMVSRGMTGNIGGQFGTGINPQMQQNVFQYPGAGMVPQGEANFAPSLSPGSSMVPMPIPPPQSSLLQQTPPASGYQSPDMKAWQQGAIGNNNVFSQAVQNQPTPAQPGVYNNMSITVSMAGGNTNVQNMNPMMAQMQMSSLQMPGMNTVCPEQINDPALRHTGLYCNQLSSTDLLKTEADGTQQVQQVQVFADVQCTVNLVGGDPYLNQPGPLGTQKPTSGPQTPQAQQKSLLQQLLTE
What is called inhibition is the relative decrease from the control value, in per cent. With `CCN(C(=O)c1cc(S(=O)(=O)N2CCCCC2)c[nH]1)c1ccc(OC)cc1`, the inhibition is 28.1%.

With `Cc1noc(/C=C/c2ccco2)c1S(=O)(=O)N1CCC(C(=O)Nc2ccc(Cl)cn2)CC1`, the inhibition was 16.8%.

For the compound `O=C1CCC2S/C(=C/Nc3ccc(C(F)(F)F)cc3)C(=O)N12` (stereo not drawn), the inhibition was 15.1%.

For `CC(=O)N1CCCC(c2cc(C(=O)Nc3ccccc3)no2)C1` (stereo not drawn), the inhibition is -48.3%.

For `COc1ccccc1NS(=O)(=O)c1cccc(NC(=O)c2cncc(Br)c2)c1`, the inhibition is 20%.

For the compound `Cc1cc(NC(=O)Cc2ccccc2)c2ccccc2n1`, the inhibition is 11.1%.

In the case of `O=C(Nc1ccc2c(c1)OCCO2)c1[nH]c(C(F)(F)F)nc1-c1ccccc1`, the inhibition is -3.74%.

On to `CC(=O)Nc1ccc(OCC(=O)Nc2ccc(Cl)c(S(=O)(=O)N3CCOCC3)c2)cc1`, for which the inhibition was -7.7%.

As for `Cc1ccc(Oc2ccc(C(=O)NCc3ccncc3)cc2)cc1`, the inhibition was 2.24%.

`Cc1ccc(OCC(=O)NC(=S)Nc2ccccn2)c(Br)c1`: the inhibition is -49%.

On to `Cc1sc2ncnc(NC3CCN(Cc4ccccc4)CC3)c2c1C`, for which the inhibition was -6.93%.

`CCn1ccnc1CN(C)Cc1cn[nH]c1-c1ccc(F)cc1F`: the inhibition was 30.6%.

With `O=C1c2c(O)ccc(O)c2C(=O)c2c(NCCNCCO)ccc(NCCNCCO)c21`, the inhibition is -142% and -11.9%.

In the case of `O=C(CCl)Nc1ccc(Oc2cnc3ccccc3n2)cc1`, the inhibition is 4.66%.

On to `c1ccc2c(-c3cccc4nccn34)cncc2c1`, for which the inhibition was 33.6%.

`NC(=S)NN=Cc1ccc(OC(=O)COc2cc(Cl)c(Cl)cc2Cl)cn1`: the inhibition is 23.4%.

Take `CN(C)CCNC(=O)c1ccc(Cl)c2cc3ccccc3nc12`: the inhibition is 14.8%.

For the compound `Cc1sc2ncnc(N3CCC(C(=O)N(C)CC(=O)Nc4cccc(F)c4)CC3)c2c1C`, the inhibition is 33.5%.

On to `CCN1CCN(C(=S)c2ccc(-c3ccccc3)cc2)CC1`, for which the inhibition was 37.8%.

`Cc1ncc(CO)c(/C=N/Nc2ccc(C(F)(F)F)cn2)c1O`: the inhibition is 11.6%.

For `COc1ccc(S(=O)(=O)N2CCOCC2)cc1NC(=O)CCNC(=O)c1ccc(Br)cc1`, the inhibition is 64.3% (active).

For the compound `CC(C)CCNC(=O)c1sc2ccc(S(=O)(=O)N3CCCCC3)cc2c1N`, the inhibition is 13.5%.

For the compound `Cc1nc2sc(C(N)=O)c(N)c2c(C)c1CC(=O)c1ccccc1`, the inhibition was 35.5%.

Take `CN(C)S(=O)(=O)N1CCC(Oc2cccc(C(=O)NC3CCCCC3)c2)CC1`: the inhibition was -42%.

With `C=C1C(=O)C23CCC4C(C)(C(=O)OC)CCCC4(C)C2CCC1(O)C3` (stereo not drawn), the inhibition was -0.73%.

For the compound `O=C1C=C(NCCc2cc(Br)c(O)c(Br)c2)C(=O)c2ncccc21`, the inhibition was -170%.

`O=S(=O)(Nc1ccc2c(c1)OCCO2)c1cccc2nsnc12`: the inhibition was 7.42%.

Consider `c1cn(-c2ncnc3sc4c(c23)CCCC4)cn1`, for which the inhibition is 11.4%.

In the case of `CC(C)(C)c1cc(/C=N/O)cc(C(C)(C)C)c1O`, the inhibition was 33.6%.

Take `C=C1C(=O)C23C(O)C1CCC2C12COC3(O)C(O)C1C(C)(C)CCC2O` (stereo not drawn): the inhibition is -16%.

Regarding `CCOC(=O)C1CCN(C(=O)c2ccc(OCC(=O)Nc3cccc(C(F)(F)F)c3)c(OC)c2)CC1`, the inhibition was 4.29%.

Consider `COc1ccc(CCNc2c(C)c(C)nc3ncnn23)cc1`, for which the inhibition was -13.9%.

Consider `COc1cccc(N2CCN(c3c(C#N)c(C(F)(F)F)nn3C)CC2)c1`, for which the inhibition was 48.8% (active).

In the case of `O=[N+]([O-])c1ccc2c(c1)-c1ccccc1C2=NO`, the inhibition was 21.4%.

As for `O=C(NCCc1cccc(Cl)c1)c1ccc(OC2CCN(Cc3ccccn3)CC2)cc1`, the inhibition is -20.2%.

With `CN(c1ccc(C(=O)N2CCN(Cc3ccc4c(c3)OCO4)CC2)cc1)S(=O)(=O)c1ccccc1`, the inhibition was 14.7%.

As for `CN(C)CCNc1ccc2nnn3c4ccc(O)cc4c(=O)c1c23`, the inhibition is 0.55%.

Consider `Cc1ccc(C(=O)C(C(=O)/C=C/c2ccccc2)=C2SCCCS2)cc1`, for which the inhibition is 44.4%.

With `COc1ccc(CNc2ncc(-c3ccc(F)cc3)n2C)c2ccccc12`, the inhibition was 41.3%.

System in another assay: not listed separately
The assay can be described thus: repression of VP16-driven luciferase reporter – cell-based, luminescence, high throughput, counter-screen for SRC1 inhibitor project (AID 588824). To be noted: cell-based VP16 transactivation luciferase luminescence; at 3.6 µM; active compounds read high.
Turning to `CCN(C(=O)c1cc(S(=O)(=O)N2CCCCC2)c[nH]1)c1ccc(OC)cc1`, the inhibition is 22.5%.

For `Cc1noc(/C=C/c2ccco2)c1S(=O)(=O)N1CCC(C(=O)Nc2ccc(Cl)cn2)CC1`, the inhibition was 24.4%.

`O=C1CCC2S/C(=C/Nc3ccc(C(F)(F)F)cc3)C(=O)N12` (stereo not drawn): the inhibition was 6.56%.

Take `CC(=O)N1CCCC(c2cc(C(=O)Nc3ccccc3)no2)C1` (stereo not drawn): the inhibition was -15.3%.

As to `COc1ccccc1NS(=O)(=O)c1cccc(NC(=O)c2cncc(Br)c2)c1`, the inhibition is 25.1%.

As for `Cc1cc(NC(=O)Cc2ccccc2)c2ccccc2n1`, the inhibition is 36.5% (active).

For the compound `O=C(Nc1ccc2c(c1)OCCO2)c1[nH]c(C(F)(F)F)nc1-c1ccccc1`, the inhibition was -15.6%.

As to `CC(=O)Nc1ccc(OCC(=O)Nc2ccc(Cl)c(S(=O)(=O)N3CCOCC3)c2)cc1`, the inhibition is 27.7% (active).

Consider `Cc1ccc(Oc2ccc(C(=O)NCc3ccncc3)cc2)cc1`, for which the inhibition was 23.4%.

For the compound `Cc1ccc(OCC(=O)NC(=S)Nc2ccccn2)c(Br)c1`, the inhibition is -39.2%.

For `Cc1sc2ncnc(NC3CCN(Cc4ccccc4)CC3)c2c1C`, the inhibition is 23.8%.

Take `CCn1ccnc1CN(C)Cc1cn[nH]c1-c1ccc(F)cc1F`: the inhibition was 15.7%.

As for `O=C1c2c(O)ccc(O)c2C(=O)c2c(NCCNCCO)ccc(NCCNCCO)c21`, the inhibition is 20.7% and 0.91%.

For `O=C(CCl)Nc1ccc(Oc2cnc3ccccc3n2)cc1`, the inhibition is 2.08%.

Turning to `c1ccc2c(-c3cccc4nccn34)cncc2c1`, the inhibition is 30.7% (active).

Take `NC(=S)NN=Cc1ccc(OC(=O)COc2cc(Cl)c(Cl)cc2Cl)cn1`: the inhibition was 18.9%.

In the case of `CN(C)CCNC(=O)c1ccc(Cl)c2cc3ccccc3nc12`, the inhibition is 29.6% (active).

With `Cc1sc2ncnc(N3CCC(C(=O)N(C)CC(=O)Nc4cccc(F)c4)CC3)c2c1C`, the inhibition was 22.7%.

As to `CCN1CCN(C(=S)c2ccc(-c3ccccc3)cc2)CC1`, the inhibition was 12.8%.

Turning to `Cc1ncc(CO)c(/C=N/Nc2ccc(C(F)(F)F)cn2)c1O`, the inhibition was 18.7%.

On to `COc1ccc(S(=O)(=O)N2CCOCC2)cc1NC(=O)CCNC(=O)c1ccc(Br)cc1`, for which the inhibition was 61.1% (active).

As to `CC(C)CCNC(=O)c1sc2ccc(S(=O)(=O)N3CCCCC3)cc2c1N`, the inhibition was 13.8%.

Take `Cc1nc2sc(C(N)=O)c(N)c2c(C)c1CC(=O)c1ccccc1`: the inhibition is 5.05%.

For the compound `CN(C)S(=O)(=O)N1CCC(Oc2cccc(C(=O)NC3CCCCC3)c2)CC1`, the inhibition is 22%.

Regarding `C=C1C(=O)C23CCC4C(C)(C(=O)OC)CCCC4(C)C2CCC1(O)C3` (stereo not drawn), the inhibition was 53.7% (active).

For `O=C1C=C(NCCc2cc(Br)c(O)c(Br)c2)C(=O)c2ncccc21`, the inhibition was 14.2%.

With `O=S(=O)(Nc1ccc2c(c1)OCCO2)c1cccc2nsnc12`, the inhibition was -8.28%.

As to `c1cn(-c2ncnc3sc4c(c23)CCCC4)cn1`, the inhibition is 7.19%.

On to `CC(C)(C)c1cc(/C=N/O)cc(C(C)(C)C)c1O`, for which the inhibition was 26.5% (active).

As to `C=C1C(=O)C23C(O)C1CCC2C12COC3(O)C(O)C1C(C)(C)CCC2O` (stereo not drawn), the inhibition was -9.14%.

`CCOC(=O)C1CCN(C(=O)c2ccc(OCC(=O)Nc3cccc(C(F)(F)F)c3)c(OC)c2)CC1`: the inhibition was 35.4% (active).

Regarding `COc1ccc(CCNc2c(C)c(C)nc3ncnn23)cc1`, the inhibition is 29.1% (active).

For `COc1cccc(N2CCN(c3c(C#N)c(C(F)(F)F)nn3C)CC2)c1`, the inhibition was 32.2% (active).

Regarding `O=[N+]([O-])c1ccc2c(c1)-c1ccccc1C2=NO`, the inhibition was 9.81%.

For the compound `O=C(NCCc1cccc(Cl)c1)c1ccc(OC2CCN(Cc3ccccn3)CC2)cc1`, the inhibition is -8.94%.

With `CN(c1ccc(C(=O)N2CCN(Cc3ccc4c(c3)OCO4)CC2)cc1)S(=O)(=O)c1ccccc1`, the inhibition was 23%.

Take `CN(C)CCNc1ccc2nnn3c4ccc(O)cc4c(=O)c1c23`: the inhibition was 50.6% (active).

With `Cc1ccc(C(=O)C(C(=O)/C=C/c2ccccc2)=C2SCCCS2)cc1`, the inhibition was 34.3% (active).

On to `COc1ccc(CNc2ncc(-c3ccc(F)cc3)n2C)c2ccccc12`, for which the inhibition is -14.1%.
